# CCHF vOTU inh: blocks the CCHF virus ovarian tumor domain protease; CCHFV vOTU protease, Pep-AMC fluorescence; inhibition, % at 11.5 µM; 370,000 compounds, 0.55% hits; also: 0% = vehicle wells with enzyme and 100% = no enzyme wells
# RecA intein inh: inhibitors of M. tuberculosis RecA intein splicing; P9WHJ3; cell-free RecA intein splicing, fluorescence; inhibition, % (no concentration beside the values); 290,000 compounds, 0.75% hits; in the data active = inhibition above about 30%;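 also: 0% = vehicle wells and 100% = reference inhibitor control wells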
# Target sequence (P9WHJ3 whole entry, looked up): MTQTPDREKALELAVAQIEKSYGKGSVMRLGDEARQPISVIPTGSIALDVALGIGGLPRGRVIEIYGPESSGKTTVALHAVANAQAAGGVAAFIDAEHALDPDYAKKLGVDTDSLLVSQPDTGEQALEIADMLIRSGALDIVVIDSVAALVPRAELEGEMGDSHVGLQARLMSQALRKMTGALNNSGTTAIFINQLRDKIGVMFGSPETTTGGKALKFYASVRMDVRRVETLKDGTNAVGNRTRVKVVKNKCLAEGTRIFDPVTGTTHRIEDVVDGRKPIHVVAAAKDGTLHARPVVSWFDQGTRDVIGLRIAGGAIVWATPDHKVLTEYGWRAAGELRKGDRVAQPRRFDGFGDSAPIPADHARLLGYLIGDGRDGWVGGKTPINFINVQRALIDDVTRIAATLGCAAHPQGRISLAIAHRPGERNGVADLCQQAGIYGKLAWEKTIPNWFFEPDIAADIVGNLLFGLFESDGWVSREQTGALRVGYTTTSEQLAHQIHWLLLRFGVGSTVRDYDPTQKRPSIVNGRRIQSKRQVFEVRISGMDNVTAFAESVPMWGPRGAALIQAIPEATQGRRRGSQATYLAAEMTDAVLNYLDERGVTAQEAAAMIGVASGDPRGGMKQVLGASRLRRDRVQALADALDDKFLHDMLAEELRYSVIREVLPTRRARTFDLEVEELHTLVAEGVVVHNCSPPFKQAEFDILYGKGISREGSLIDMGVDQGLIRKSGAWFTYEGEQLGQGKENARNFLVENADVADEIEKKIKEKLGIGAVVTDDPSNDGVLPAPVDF
# GDH-TPI counter: counter-screen for M. tuberculosis FBA inhibitors: GDH-TPI coupled enzymes; 360,000 compounds, 1.2% hits; AID 588335; inhibition, % at 4.8 µM; GDH-TPI coupled enzyme counterscreen, NADH absorbance;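 also: 0% = DMSO wells and 100% = wells lacking the enzyme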
# Mtb FBA inh: inhibits M. tuberculosis FBA enzyme | purified M. tuberculosis FBA, fluorescence read-out | inhibition, % at 1 µM | 360,000 compounds, 2.3% hits; in the data active = inhibition above about 27%;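 also: 0% = vehicle and 100% = reference inhibitor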
# GFP chromo cs: counter-screen GFP chromophore formation inhibition; shares compounds with RecA intein inh; cell-free GFP chromophore formation, fluorescence; EC50, µM; 2,100 compounds, 83% hits; AID 434968; call rule not given here
# * marks the source's active call; other numbers are inactive results; ? = inconclusive; · = not tested or not shown. Compounds with a hit are over-represented: about 4.2% of the library has one in this group of screens. Rule as the data show it, unless noted: active = inhibition above about 30%; inactive = the rest.
SMILES,CCHF vOTU inh,RecA intein inh,GDH-TPI counter,Mtb FBA inh,GFP chromo cs
Nc1ccc(Nc2ccccc2N)cc1,18,58*,-1,3,20*
O=C1C(Cl)=C(N2CCCCC2)C(=O)N1c1ccccc1,-3,41*,1,-6,8.8*
COc1ccc(NC(=O)CN(C)C(=O)c2ccccc2OC)cc1,-9,-1,4,-1,·
O=c1c(Cl)nc2cc(Cl)ccc2n1CCNc1ncc(C(F)(F)F)cc1Cl,·,67*,5,-1,0.31*
CN(CCO)c1cc(Sc2nc3ccccc3s2)c2nonc2c1[N+](=O)[O-],0,94*,19,-4,1.4*
Cc1ccn2c(NC3CCCC3)c(-c3ccncc3)nc2c1,-8,-5,22,1,·
N#CC1=C(N)Oc2n[nH]c(-c3ccc(F)cc3)c2C1c1cccc(OC(=O)N2CCOCC2)c1 (centres undefined),12,80*,7,-1,11*
Cc1nnc(Sc2nc3ccccc3o2)c2ccccc12,7,50*,-7,0,28*
COc1ccc(C2C(O)C(c3c[nH]c4ccccc34)=NN2C(=O)CCl)cc1 (centres undefined),-19,87*,19,16,2.3*
O=c1cc(-c2cccc([N+](=O)[O-])c2)[nH][nH]1,-14,96*,10,-1,11*
CC1=NNC(=O)C1C(c1ccccc1)C(C#N)C#N (centres undefined),-1,80*,11,0,16*
Cc1noc(C)c1COC(=O)Cc1ccc(Br)cc1,1,1,2,3,>38
Cc1cccc(N(Cc2ccccc2)C(=O)C2CCN(C(=O)c3ccccc3C)CC2)c1,8,·,8,4,·
Cc1ccccc1CS(=O)(=O)c1nnc([C@H](Cc2ccccc2)NC(=O)OC(C)(C)C)o1,3,41*,0,-2,12*
COc1ccccc1Cc1c(C2CCCCC2)nc2ccc(Br)cn12,3,·,·,2,·
CCOC(=O)C1CCN(S(=O)(=O)c2ccc(NC(=O)OC)cc2)CC1,0,2,6,-4,·
COc1ccc(NC(=O)C2CCN(S(=O)(=O)c3ccc4c(c3)CC(C)N4C(C)=O)CC2)c(OC)c1 (centres undefined),6,-1,-13,-5,·
Cc1ccc(Nc2nc(NCC3CCCO3)nc(N)c2[N+](=O)[O-])cc1 (centres undefined),0,-5,25,9,·
Cc1c(CC(=O)O)c(=O)oc2c(C)c(OCc3ccccc3)ccc12,-4,-1,10,14,·
Cc1[nH]n(C)c(=O)c1C(=O)c1c(-c2ccccc2Cl)noc1C,-5,74*,2,3,17*
COC(=O)c1ccccc1NC1=C/C(=N\S(=O)(=O)c2ccc(C(=O)O)cc2)c2ccccc2C1=O,·,63*,12,-7,?
CCc1nc(NC(C)C)c2oc3ccccc3c2n1,5,2,-10,-1,·
COc1cccc(/C=C2\SC(=S)N(CCCC(=O)N3CCCC3)C2=O)c1,12,33*,23,0,>38
Cc1ccc(C(=O)NC(=S)NNS(=O)(=O)c2ccc(C)cc2)cc1,-1,41*,-10,3,>38
COC(=O)c1[nH]c(=O)c2ccccc2c1O,·,81*,18,4,15*
SMILES,CCHF vOTU inh,RecA intein inh,GDH-TPI counter,Mtb FBA inh,GFP chromo cs
CS(=O)(=O)N[C@@H]1C[C@@H]2O[C@H](CO)CC[C@@H]2O[C@@H]1CCc1ccc(-c2ccccc2F)cc1,4,·,·,·,·
CCCCOCCCNC(=O)C[C@H]1C(=O)N(Cc2ccc(OC)cc2)C2=CCCCC[C@@]21C(=O)OC,11,·,·,·,·
CC1=NNC(=O)/C1=C\c1cn(-c2ccccc2)nc1-c1cccs1,2,97*,16,-1,2.8*
O=c1c2ccccc2nc(/C=C/c2ccccc2)n1CCc1ccccc1,-15,-2,3,1,·
CCc1ccc(S(=O)(=O)/N=C2\C=C(Nc3ccc(C(=O)O)cc3)C(=O)c3ccccc32)cc1,112*,91*,7,-1,0.24*
Cc1ccc(NC(=O)CC(=O)c2ccccc2)cc1C,-19,2,-2,0,·
NC(=O)c1ccc(N2CCN(c3ccc(O)cc3)CC2)c([N+](=O)[O-])c1,4,-3,7,-2,·
C[C@@H]1CC=C[C@H]2[C@H]1C(=O)N(Cc1ccccc1)[C@H]2c1ccc(C(F)(F)F)cc1,11,37*,11,2,>38
COc1ccc(-c2cc(=O)c3cc(O)ccc3o2)cc1,4,-3,29,1,·
CC1(C)Cc2c(sc3c2C(=O)NC(c2cccnc2)N3)CO1 (centres undefined),-17,-10,8,17,·
CCOC(=O)c1c(NC(=O)/C=C/C(=O)O)sc(C)c1-c1ccc(F)cc1,16,60*,15,2,34*
[O-]C1=N/[N+](=C/c2ccc(Cl)c(Cl)c2)CC1,-4,36*,6,1,38*
COC(=O)[C@H](C(C)C)N1CCc2nnn(Cc3ccccc3)c2-c2cc(F)ccc2S1(=O)=O,4,·,·,·,·
Cc1ccc(-n2nc(C)c3c2OC(N)=C(C#N)C3c2cccs2)cc1 (centres undefined),-1,65*,5,1,5*
O=C(CSc1nnc(C2CC2)n1C1CC1)c1cc(F)ccc1F,-3,·,3,6,·
Cc1[nH]c2ccccc2c1/C=N/Nc1nc2ccccc2[nH]1,-2,34*,23,1,>38
N#CC1=C(N)Oc2n[nH]c(-c3ccccc3)c2C1c1cccc(OC(=O)N2CCOCC2)c1 (centres undefined),1,68*,17,-4,10*
O=C(NCCc1ccccc1)c1ccc(-c2ccc(F)c(F)c2)c2ccoc12,-2,·,8,6,·
O=C(Nc1ccccc1N(C(=O)c1ccco1)S(=O)(=O)c1cccs1)c1ccco1,7,10,2,-1,5.8*
O=C(CCS(=O)(=O)c1ccccc1)Nc1ccc(S(=O)(=O)Nc2nccs2)cc1,11,·,14,3,·
Cc1cc(=O)oc2cc(OCC(=O)N3CCOCC3)ccc12,4,-6,13,18,·
COC(=O)c1ccc(NC(=O)CSc2nnc(-c3cccnc3)o2)cc1,-2,1,0,1,·
CN(CC(=O)Nc1ccc(Cl)cc1)C(=O)C1CCCC1,2,·,5,3,·
COc1cc(C#Cc2c(-c3cncn3C)n(C)c3ccc(-c4ccc(OC)c(OC)c4)cc23)cc(OC)c1,-6,·,4,24,·
Cn1cc(/C=C(\NC(=O)c2ccccc2)C(=O)N2CCOCC2)c2ccccc21,19,0,24,-3,·
O=C(c1ccncc1)N(c1ccc2oc3c(c2c1)CCCC3)S(=O)(=O)c1ccc(F)cc1,11,51*,-2,0,4.1*
Nc1ccc(O)cc1,·,81*,·,·,31*
O=C(c1ccccc1)N1CC[C@H]2[C@H](CCCN2Cc2cc(F)cc(F)c2)C1,1,·,·,·,·

# Bioassay records (PubChem)
